PubChem BioAssay (Tox21)
Inconclusive results are not listed. Calls of active or inactive are those of the source. Calls follow the shape of the full dose curve.

Columns and labels:
[1] = biological target: Acetylcholinesterase (Homo sapiens) (UniProt P22303); assay: Acetylcholinesterase (AChE) small molecule antagonists: colormetric cell-based qHTS assay (AID 1347395); also: nearly all actives have a fitted effect of over 30% in size
Method in brief: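 AChE inhibition read colorimetrically via DTNB–thiocholine in SH-SY5Y cells. Compound 30 min, substrate 90 min, both 37 C.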

[2] = biological target: Acetylcholinesterase (Homo sapiens) (UniProt P22303); assay: Acetylcholinesterase (AChE) small molecule antagonists: enzyme-based qHTS assay (AID 1347397); settings: Potency: AChE enzyme activity inhibition; outcome: AChE enzyme activity inhibition; also: nearly all actives have a fitted effect of over 55% in size
Method in brief: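 Absorbance-based detection of thiocholine with DTNB served as the read-out. Recombinant human AChE was exposed to compound for 30 min at RT before a 10 min RT incubation with acetylthiocholine.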

[3] = biological target: Acetylcholinesterase (Homo sapiens) (UniProt P22303); assay: Acetylcholinesterase (AChE) small molecule antagonists: fluorescence cell-based qHTS assay (AID 1347398); settings: Potency: AChE activity; outcome: AChE activity; also: nearly all actives have a fitted effect of over 50% in size
Method in brief: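 Fluorimetric cell-based assay: intact SH-SY5Y cells, 30 min compound preincubation at 37 C, acetylthiocholine substrate with thiol probe Thiolite Green, 40 min RT development, fluorescence 490/520 nm.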

[4] = biological target: Acetylcholinesterase (Homo sapiens) (UniProt P22303); assay: Acetylcholinesterase (AChE) small molecule antagonists: enzyme-based qHTS assay with human liver microsomes (AID 1347399); settings: Potency: qHTS inhibition; outcome: qHTS inhibition; also: nearly all actives have a fitted effect of over 60% in size
Method in brief: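 Recombinant human AChE (50 mU/mL in the enzyme mix) and human liver microsomes (0.25 mg/mL final) were preincubated with compound and NADPH (0.25 mg/mL final) for 30 min at 37 C. Acetylthiocholine/DTNB was then added; thiocholine was read colorimetrically after 10 min at room temperature.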
% is scaled to controls: 0 for no effect and ±100 for the full control effect.

Sequence of Acetylcholinesterase (Homo sapiens) (P22303 whole entry, looked up): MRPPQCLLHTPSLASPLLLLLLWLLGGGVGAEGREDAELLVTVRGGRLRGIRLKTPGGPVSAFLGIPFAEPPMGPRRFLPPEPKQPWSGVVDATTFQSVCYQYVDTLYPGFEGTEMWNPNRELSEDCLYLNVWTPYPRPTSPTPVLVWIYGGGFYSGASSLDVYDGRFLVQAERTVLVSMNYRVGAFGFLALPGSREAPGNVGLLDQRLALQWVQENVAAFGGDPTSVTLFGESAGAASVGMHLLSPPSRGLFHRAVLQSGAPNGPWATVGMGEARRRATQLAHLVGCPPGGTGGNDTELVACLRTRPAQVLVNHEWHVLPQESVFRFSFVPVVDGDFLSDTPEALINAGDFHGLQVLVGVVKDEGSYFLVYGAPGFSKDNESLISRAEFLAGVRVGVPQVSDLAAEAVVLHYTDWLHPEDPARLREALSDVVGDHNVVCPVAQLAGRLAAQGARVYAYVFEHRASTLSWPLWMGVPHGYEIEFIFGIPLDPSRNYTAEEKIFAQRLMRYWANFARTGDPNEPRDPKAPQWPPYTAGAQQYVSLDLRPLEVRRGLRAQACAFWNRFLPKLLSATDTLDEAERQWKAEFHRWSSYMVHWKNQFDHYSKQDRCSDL

CC1CCCNC1 (stereo not drawn)
inactive: Potency [1] | Potency [2] | Potency [3] | Potency [4]

C=CC(C)(O)CC/C=C(/C)CCC=C(C)C (stereo not drawn)
inactive: Potency [1] | Potency [2] | Potency [3]

Cc1cnc(C(=O)NCCc2ccc(S(=O)(=O)NC(=O)NC3CCCCC3)cc2)cn1
inactive: Potency [1] | Potency [2] | Potency [3]

CC(C)(C)c1cc(O)c(C(C)(C)C)cc1O
inactive: Potency [1] | Potency [2] | Potency [3]

CC(CO)Oc1ccccc1 (stereo not drawn)
inactive: Potency [1] | Potency [2] | Potency [3]

CCOC(=O)N1CCC(=C2c3ccc(Cl)cc3CCc3cccnc32)CC1
inactive: Potency [1] | Potency [2] | Potency [3]

CO[Si](CCCNCCN)(OC)OC
inactive: Potency [1] | Potency [2] | Potency [3] | Potency [4]

CC1=C(C(=O)O)N2C(=O)[C@@H](NC(=O)[C@H](N)c3ccccc3)[C@H]2SC1
inactive: Potency [1] | Potency [2] | Potency [3]

COCCOC[C@H](CC1(C(=O)NC2CCC(C(=O)O)CC2)CCCC1)C(=O)Oc1ccc2c(c1)CCC2 (stereo partly drawn)
inactive: Potency [1] | Potency [2] | Potency [3] | Potency [4]

CC(CC(=O)O)CC(C)(C)C (stereo not drawn)
inactive: Potency [1] | Potency [2] | Potency [3]

CCOc1ccc2c(c1)C(C)=CC(C)(C)N2
inactive: Potency [1] | Potency [2] | Potency [3] | Potency [4]

CCCCCCCC/C=C\CCCCCCCC(=O)OC[C@@H](O)[C@H]1OC[C@H](O)[C@H]1O
inactive: Potency [1] | Potency [2] | Potency [3] | Potency [4]

Cn1ccc2cc3c(cc21)CCN3C(=O)Nc1cccnc1
inactive: activity, negative = inhibition [1] -3.7% [at 23.6 µM] | activity change, negative = inhibition [2] -19.7% [at 23.6 µM] | activity change, negative = inhibition [3] -28.9% [at 23.8 µM] | activity change, negative = inhibition [4] 2.86% [at 23.6 µM]

CCOC(=O)c1ccc(O)cc1
inactive: Potency [1] | Potency [2] | Potency [3] | Potency [4]

CC(=O)OC/C=C(\C)CC/C=C(\C)CCC=C(C)C
inactive: Potency [1] | Potency [2] | Potency [3] | Potency [4]

CC(=O)SCc1ccco1
inactive: Potency [1] | Potency [2] | Potency [3] | Potency [4]

CCCCCOc1ccc(C2SC(=O)NC2=O)cc1OCC (stereo not drawn)
inactive: Potency [1] | Potency [2] | Potency [3] | Potency [4]

O=C(O)c1ccccc1Cl
inactive: Potency [1] | Potency [2] | Potency [3] | Potency [4]

CC(=O)OCc1ccco1
inactive: Potency [1] | Potency [2] | Potency [3] | Potency [4]

CCOC(=O)CC1(C)OCC(C)O1 (stereo not drawn)
inactive: Potency [1] | Potency [2] | Potency [3] | Potency [4]

CO[Si](C)(C)OC
inactive: Potency [1] | Potency [2] | Potency [3] | Potency [4]

OC[C@H]1O[C@@H]2O[C@H]3[C@H](O)[C@@H](O)[C@@H](O[C@H]4[C@H](O)[C@@H](O)[C@@H](O[C@H]5[C@H](O)[C@@H](O)[C@@H](O[C@H]6[C@H](O)[C@@H](O)[C@@H](O[C@H]7[C@H](O)[C@@H](O)[C@@H](O[C@H]1[C@H](O)[C@H]2O)O[C@@H]7CO)O[C@@H]6CO)O[C@@H]5CO)O[C@@H]4CO)O[C@@H]3CO
inactive: Potency [1] | Potency [2] | Potency [3] | Potency [4]

CCCCCCOCCO
inactive: Potency [1] | Potency [2] | Potency [3] | Potency [4]

CC(=O)OCC(=O)[C@@]1(O)CC[C@H]2[C@@H]3CCC4=CC(=O)C=C[C@]4(C)[C@H]3[C@@H](O)C[C@@]21C
inactive: Potency [1] | Potency [2] | Potency [3] | Potency [4]

C=C(C)C(=O)OCCCCCCCC(C)C
inactive: Potency [1] | Potency [2] | Potency [3] | Potency [4]

CC1(C)C(=O)N(Cl)C(=O)N1Br
inactive: Potency [1] | Potency [2] | Potency [3] | Potency [4]

CCCCN1C(=O)c2ccccc2C1=O
inactive: Potency [1] | Potency [2] | Potency [3] | Potency [4]

O=C(O)c1ccccc1NCCc1ccccc1
inactive: Potency [1] | Potency [2] | Potency [3] | Potency [4]

OCC1CC=CCC1 (stereo not drawn)
inactive: Potency [1] | Potency [2] | Potency [3] | Potency [4]

O=C(O)Cc1ccccc1Oc1ccc(Cl)cc1Cl
inactive: Potency [1] | Potency [2] | Potency [3] | Potency [4]
